Sampled rows, rich in hits. Any-hit rate of the full collection: about 4.2%.
PTK2B oligo ant = antagonists of Pyk2 self-association, primary screen, Q293 cells, FERM NanoBiT luminescence, HTS; z-score (the deposit names both 25 µM and 10 µM); active compounds read low; 99,000 compounds, 0.83% hits;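 active means Z-score of -3 or lower, scaled per plate to the spread of control and sample wells; inactive means z-score above -3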;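 further: negative z-score means lost luminescence so less FERM oligomerization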
Cav32 inh = Cav3.2 calcium influx blockers – cell-based, Fluo-4 calcium fluorescence, FDSS, MLSMR library, primary screen. Voltage-dependent T-type calcium channel subunit alpha-1H (Homo sapiens), O95180. Cav3.2-expressing cells; active compounds read low. B-score at 10 µM. 100,000 compounds, 4% hits;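 active means single-dose well whose peak fluorescence ratio is a statistical outlier from its plate by either plate-standardised score or position-corrected B-score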
Target sequence (O95180 whole entry, looked up): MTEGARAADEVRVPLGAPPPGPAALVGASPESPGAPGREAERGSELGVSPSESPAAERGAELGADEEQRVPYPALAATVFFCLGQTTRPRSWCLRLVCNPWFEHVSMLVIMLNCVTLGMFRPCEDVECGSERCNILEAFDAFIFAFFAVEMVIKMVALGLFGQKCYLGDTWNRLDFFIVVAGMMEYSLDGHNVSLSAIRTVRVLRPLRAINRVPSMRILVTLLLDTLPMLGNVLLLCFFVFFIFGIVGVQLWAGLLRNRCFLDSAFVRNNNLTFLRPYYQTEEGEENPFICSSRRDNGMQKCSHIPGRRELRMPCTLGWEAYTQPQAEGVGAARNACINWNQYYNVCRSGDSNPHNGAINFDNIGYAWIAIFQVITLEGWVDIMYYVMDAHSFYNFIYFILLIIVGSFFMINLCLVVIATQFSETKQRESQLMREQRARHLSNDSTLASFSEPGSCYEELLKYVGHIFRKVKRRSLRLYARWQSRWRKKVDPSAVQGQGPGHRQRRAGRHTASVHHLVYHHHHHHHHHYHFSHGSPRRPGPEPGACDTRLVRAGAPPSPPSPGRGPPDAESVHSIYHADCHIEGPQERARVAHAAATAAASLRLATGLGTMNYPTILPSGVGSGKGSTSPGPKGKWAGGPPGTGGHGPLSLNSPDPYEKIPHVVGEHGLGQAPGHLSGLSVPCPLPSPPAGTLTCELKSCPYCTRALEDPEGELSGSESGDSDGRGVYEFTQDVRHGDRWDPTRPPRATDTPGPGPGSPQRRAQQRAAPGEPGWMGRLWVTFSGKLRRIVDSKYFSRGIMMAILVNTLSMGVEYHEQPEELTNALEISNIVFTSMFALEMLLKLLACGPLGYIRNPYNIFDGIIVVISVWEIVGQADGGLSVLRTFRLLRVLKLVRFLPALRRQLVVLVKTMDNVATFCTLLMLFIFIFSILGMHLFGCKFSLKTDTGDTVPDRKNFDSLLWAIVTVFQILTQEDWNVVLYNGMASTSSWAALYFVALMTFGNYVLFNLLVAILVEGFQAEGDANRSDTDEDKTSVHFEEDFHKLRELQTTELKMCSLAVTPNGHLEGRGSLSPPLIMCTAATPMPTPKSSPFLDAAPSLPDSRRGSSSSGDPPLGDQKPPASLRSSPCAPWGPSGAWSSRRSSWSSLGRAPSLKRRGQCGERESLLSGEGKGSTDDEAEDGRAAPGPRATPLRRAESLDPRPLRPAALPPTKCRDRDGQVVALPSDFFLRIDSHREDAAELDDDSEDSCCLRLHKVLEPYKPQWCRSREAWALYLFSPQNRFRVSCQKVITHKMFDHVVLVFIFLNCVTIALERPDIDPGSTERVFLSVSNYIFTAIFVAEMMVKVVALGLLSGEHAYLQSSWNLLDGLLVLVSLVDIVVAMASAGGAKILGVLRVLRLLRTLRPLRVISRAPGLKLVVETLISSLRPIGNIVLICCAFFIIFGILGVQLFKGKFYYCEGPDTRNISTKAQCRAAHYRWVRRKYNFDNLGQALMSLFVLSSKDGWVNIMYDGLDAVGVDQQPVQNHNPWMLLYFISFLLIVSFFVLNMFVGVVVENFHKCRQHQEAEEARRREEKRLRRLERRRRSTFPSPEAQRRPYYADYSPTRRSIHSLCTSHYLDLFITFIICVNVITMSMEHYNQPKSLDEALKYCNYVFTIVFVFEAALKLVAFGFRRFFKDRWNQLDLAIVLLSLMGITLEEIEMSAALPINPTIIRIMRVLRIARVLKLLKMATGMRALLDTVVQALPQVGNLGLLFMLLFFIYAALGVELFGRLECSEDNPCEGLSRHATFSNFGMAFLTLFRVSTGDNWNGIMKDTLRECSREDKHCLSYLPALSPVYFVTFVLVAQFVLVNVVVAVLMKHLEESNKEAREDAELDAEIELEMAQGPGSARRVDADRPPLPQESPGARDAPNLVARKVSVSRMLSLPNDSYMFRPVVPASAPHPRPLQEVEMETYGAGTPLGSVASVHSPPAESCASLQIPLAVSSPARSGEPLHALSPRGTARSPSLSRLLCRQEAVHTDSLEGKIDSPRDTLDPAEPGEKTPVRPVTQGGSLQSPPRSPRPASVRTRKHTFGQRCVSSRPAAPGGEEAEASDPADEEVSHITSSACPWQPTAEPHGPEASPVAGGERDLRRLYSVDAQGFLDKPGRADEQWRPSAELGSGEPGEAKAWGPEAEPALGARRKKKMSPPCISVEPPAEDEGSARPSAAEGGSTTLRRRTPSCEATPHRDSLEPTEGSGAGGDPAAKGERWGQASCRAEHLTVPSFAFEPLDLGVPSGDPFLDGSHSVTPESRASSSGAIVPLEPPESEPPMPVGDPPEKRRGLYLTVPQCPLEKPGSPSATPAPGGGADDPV
CD11b adhes enh = enhancers of CD11b/CD18 adhesion to fibrinogen, primary screen, K562 cells, luminescence; 93,000 compounds, 0.07% hits; activation, % at 10 µM; AID 1499, 2009; ATPlite luminescence; Integrin beta-2 (Homo sapiens) + Integrin alpha-M (Homo sapiens), P05107+P11215;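 active means 10 µM primary screen giving 50% or more activity, confirmed by 40% or more on retest at that dose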
E coli RNAP = E. coli RNAP inhibitors, biochemical | E. coli RNA polymerase, fluorescence transcription assay | 62,000 compounds, 0.2% hits | AID 559, 2006 | DNA-directed RNA polymerase subunit beta (Escherichia coli (strain K12)), P0A8V2 | inhibition, %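 (tested at 10 µM)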; in the data active means inhibition above about 20%;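 further: 0% = enzyme without compound and 100% = no enzyme blank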
CD11b adhes inh = inhibitors of CD11b/CD18 adhesion to fibrinogen, primary screen, K562 cells, luminescence; ATPlite luminescence; Mn2+ added to activate the integrin; AID 1497, 2009; inhibition, % at 10 µM; 93,000 compounds, 0.54% hits; Integrin beta-2 (Homo sapiens) + Integrin alpha-M (Homo sapiens), P05107+P11215;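 active means primary inhibition of 50% or more at 10 µM, then 40% or more on retest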
Starred values were filed as active, the others as inactive; ! = not confirmed by another sample.

For COc1ccc(-c2cnc(SCC(=O)Nc3nc(C(C)(C)C)cs3)n2Cc2ccco2)cc1 the results were PTK2B oligo ant 0.59 and Cav32 inh -5.7*.
`CC(C)Oc1ccc(/C=N/NC(=O)C(CSCc2ccccc2)NC(=O)c2ccc([N+](=O)[O-])cc2)cc1` (configuration not stated) gave PTK2B oligo ant 0.64 and Cav32 inh -7.4*.
Screening N#Cc1c(N2CCN(C(=O)c3ccccc3Cl)CC2)nc(-c2ccccc2)c2c1CCCC2 returned PTK2B oligo ant -1.1, CD11b adhes enh 1 and CD11b adhes inh -7.
Screening FC(F)(F)c1cnc2c(-c3ccc(Cl)cc3Cl)noc2c1 returned PTK2B oligo ant -1.2, Cav32 inh -0.43, CD11b adhes enh 1 and CD11b adhes inh -1.
O=C(NCc1ccccn1)c1ccc(CNS(=O)(=O)c2ccc(F)cc2)cc1 was read as CD11b adhes enh -2 and CD11b adhes inh -5.
Screening Cc1onc(-c2ccccc2)c1-c1nc2ccccc2c(=O)o1 returned PTK2B oligo ant -0.4, Cav32 inh 1.4, CD11b adhes enh 0 and CD11b adhes inh 1.
Screening CC[C@@H]1[C@H]2CCCC(=O)N3CC[C@@H](C[C@H]1O)[C@@H]23 returned Cav32 inh 0.15.
`COC(C[C@@H](O)CC(=O)COCc1ccccc1)OC` gave Cav32 inh -1.1.
COc1ccccc1NC(=O)CN(Cc1ccco1)C(=O)c1cccs1 was read as PTK2B oligo ant -0.35, Cav32 inh -0.5, CD11b adhes enh -1, E coli RNAP -1 and CD11b adhes inh -7.
For COc1cccc(C(=O)Nc2ccc(C)cc2)c1 the results were PTK2B oligo ant 0.33, Cav32 inh 0.25, CD11b adhes enh 2, E coli RNAP 6 and CD11b adhes inh 7.
Screening c1ccc(CN(CC2=NCCN2)c2ccccc2)cc1 returned Cav32 inh -2.8*! and E coli RNAP 6.
`Cc1c(Cl)cccc1NC(=S)NCCC(c1ccccc1)c1ccccc1` gave PTK2B oligo ant -0.56 and Cav32 inh -6.9*.
CCOC(=O)C1CCCN(c2nc3ccccc3nc2C(C#N)C(=O)OC(C)COC)C1 (configuration not stated) was read as CD11b adhes enh 2, E coli RNAP 21* and CD11b adhes inh 12.
`C=C1CCN(C(C(=O)OC)C(C)C)S(=O)(=O)c2ccccc21` (configuration not stated) gave Cav32 inh 0.23.
`O=C(Nc1ccc(N2CCCC2)cc1)c1ccc(Br)o1` gave PTK2B oligo ant 0.46, Cav32 inh -0.066, CD11b adhes enh 54, E coli RNAP 5 and CD11b adhes inh 9.
`Cc1ccc(Cl)cc1N1CCN(Cc2nnnn2C2CCCCC2)CC1` gave PTK2B oligo ant -0.98, Cav32 inh -5.2* and E coli RNAP 4.
`Cc1ccc(C(=O)NNC(=O)C2CCN(c3nccc(C)n3)CC2)cc1` gave PTK2B oligo ant -0.32 and Cav32 inh 0.19.
`O=C(CSCc1cccc(CSCC(=O)Nc2ccccc2)n1)Nc1ccccc1` gave PTK2B oligo ant 1.2, Cav32 inh -6.8*, CD11b adhes enh -4 and CD11b adhes inh -26.
Screening CCN(CC)S(=O)(=O)c1ccc(OC)c(NC(=O)C(Cc2ccccc2)N2C(=O)c3ccccc3C2=O)c1 (configuration not stated) returned CD11b adhes enh 6 and CD11b adhes inh 2.
`CC(Nc1cc(N2CCN(C(=O)C(C)(C)C)CC2)ccc1[N+](=O)[O-])c1ccccc1` (configuration not stated) gave PTK2B oligo ant -2.7, Cav32 inh -4.2*, CD11b adhes enh 1 and CD11b adhes inh 6.
COc1ccc(C2C(C(=O)c3ccco3)=C(O)C(=O)N2Cc2cccnc2)cc1OC (configuration not stated) was read as PTK2B oligo ant 0.41, Cav32 inh 0.26, CD11b adhes enh 6, E coli RNAP -5 and CD11b adhes inh 7.
`N=c1c2c(-c3ccccc3)c(-c3ccccc3)n(Cc3ccco3)c2ncn1CCN1CCOCC1` gave PTK2B oligo ant -0.64, Cav32 inh -11*, CD11b adhes enh 0, E coli RNAP 3 and CD11b adhes inh -3.
`COCCn1c(-c2ccc(Cl)cc2)cnc1SCC(=O)NCCc1ccc(OC)c(OC)c1` gave CD11b adhes enh -2 and CD11b adhes inh 53*.
For CSc1cccc(NC(=O)C2CCCN(S(=O)(=O)c3ccc(F)cc3)C2)c1 (configuration not stated) the results were PTK2B oligo ant -0.51, Cav32 inh -6.3*, CD11b adhes enh 1, E coli RNAP 6 and CD11b adhes inh -46.
c1ccc(-c2cccc(-c3ccccn3)n2)nc1 was read as PTK2B oligo ant 0.46, Cav32 inh 0.26, CD11b adhes enh 4, E coli RNAP -6 and CD11b adhes inh -16.
`O=C(Nc1nnc(C(F)(F)F)s1)C1COc2ccccc2O1` (configuration not stated) gave PTK2B oligo ant -0.89, Cav32 inh -4.2*, CD11b adhes enh -5 and CD11b adhes inh 84*.
For Cc1nc(-c2ccccc2)sc1-c1nc(-c2cccnc2)ncc1S(=O)(=O)c1ccccc1 the results were PTK2B oligo ant -2.4, Cav32 inh -5*, CD11b adhes enh -3 and CD11b adhes inh 8.
`C=CCCN(C(C(=O)OC)C(C)C)S(=O)(=O)c1ccccc1Br` (configuration not stated) gave Cav32 inh -1.5.
`Cc1cc(Nc2ccc(Br)cc2)n2nc(C)nc2n1` gave Cav32 inh 0.041 and E coli RNAP 9.
For O=C(NCCSc1c[nH]c2ccccc12)c1ccc2c(c1)OCO2 the results were Cav32 inh -3.6.
Screening Cc1ccc(C)n1-n1c(C)nc2scc(-c3cccs3)c2c1=O returned PTK2B oligo ant -2, Cav32 inh -3.9*, CD11b adhes enh -1, E coli RNAP 0 and CD11b adhes inh -3.
`COc1cccc(N2CCN(c3c4c(nc5ncnn35)CCC4)CC2)c1` gave PTK2B oligo ant 0.02, CD11b adhes enh -5, E coli RNAP 9 and CD11b adhes inh 51*.
For O=C(c1ccc(Cl)cc1)N1CCC(O)(CSc2ccccc2)CC1 the results were PTK2B oligo ant -0.12, CD11b adhes enh 0 and CD11b adhes inh -12.
`Cc1ccc(C(C)C)c(OCCNC(=O)c2cncc(Br)c2)c1` gave PTK2B oligo ant 2.4 and Cav32 inh -4.9*.
For O=C1COc2ccc(-c3csc(=Nc4ccc(OC(F)F)cc4)n3CC3CCCO3)cc2N1 (configuration not stated) the results were PTK2B oligo ant -1.1 and Cav32 inh -1.4.

Compound activity deposited in PubChem by several laboratories.
